D2 PAM-1 = positive allosteric modulators of human D2 dopamine receptor. hit rate 0.34% among 340,000. potentiation, % at 10 µM. HEK293 T-REx D2, calcium flux, EC20 dopamine potentiation. AID 485347. P14416;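 active means potentiation over 3 SD above the plate norm, cut at about 30% in these data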; further: 0% is about no effect
Target sequence (P14416 whole entry, looked up): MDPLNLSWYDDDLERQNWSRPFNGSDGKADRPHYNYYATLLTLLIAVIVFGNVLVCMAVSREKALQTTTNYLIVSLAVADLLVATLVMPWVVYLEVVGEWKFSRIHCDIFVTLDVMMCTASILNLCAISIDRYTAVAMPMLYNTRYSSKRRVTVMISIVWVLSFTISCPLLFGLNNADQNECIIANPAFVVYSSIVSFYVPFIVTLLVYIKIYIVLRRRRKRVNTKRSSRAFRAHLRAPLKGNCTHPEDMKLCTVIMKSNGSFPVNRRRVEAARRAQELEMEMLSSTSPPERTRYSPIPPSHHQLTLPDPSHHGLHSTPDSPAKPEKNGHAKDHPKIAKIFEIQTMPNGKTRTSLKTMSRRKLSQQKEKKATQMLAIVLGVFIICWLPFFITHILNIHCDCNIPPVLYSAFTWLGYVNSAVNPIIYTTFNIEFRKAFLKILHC
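Potentiation of an EC20 dopamine calcium response measured kinetically over 180 s, after a preceding 180 s compound-only read flagging agonists. Cells: inducible Hek293 Trex D2 line, 4000/well, cultured overnight at 30 C before dye loading.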
D2 ag-1 = activates the human D2 dopamine receptor; P14416; DiscoveRx PathHunter D2 beta-arrestin, luminescence, 90 min; 100% = 57 uM dopamine signal; activation, % (concentration not given with the values); hit rate 0.084% among 360,000; in the data active means activation above about 40%; inconclusive means between about 15% and that limit
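DiscoveRx PathHunter D2 beta-arrestin cells (2,100/well) attached overnight, then compound-stimulated 90 min at 37 C in HBSS/10 mM HEPES/0.1% Tween-20 buffer; beta-galactosidase complementation read by luminescence after 1 h at ambient temperature. Dopamine 57 uM final (EC100) as control.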
D2 ag-2 = D2 dopamine receptor (human) agonism | HEK293 T-REx D2 cells, calcium flux agonist mode | activation, % at 2 µM | P14416 | hit rate 0.53% among 340,000;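 active means activation over 3 SD above normal in the single-dose calcium agonist read, cut at about 30% in these data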; further: 0% is about no effect
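Agonism is scored from calcium flux in a force-coupled, inducible HEK293 cell line expressing D2, read kinetically for 180 s after compound addition against dopamine controls.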
D2 antagonist = antagonists of human D2 dopamine receptor; P14416; HEK293 TREx D2 cells, calcium flux, dopamine EC80; inhibition, % at 10 µM; hit rate 2% among 340,000; AID 485344; in the data active means inhibition above about 30%; inactive means below that, where a call was filed; further: 0% is about no effect
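Antagonism is scored as inhibition of an EC80 dopamine-evoked calcium signal in a force-coupled, tetracycline-inducible HEK293 T-REx D2 line, with compound present 180 s before agonist.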
D2 PAM-2 = human D2 receptor positive allosteric modulation; P14416; DiscoveRx D2 beta-arrestin cells, luminescence, 90 min; 100% = 57 uM dopamine signal; potentiation, % (no concentration beside the values); hit rate 0.23% among 360,000; AID 624464; in the data active means potentiation above about 50%; inconclusive means mostly about 30% to 49%
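PathHunter beta-arrestin assay in DiscoveRx D2 cells. Compounds were added with an EC20 of dopamine (50 nM final) for 90 min at 37 deg C. Luminescence was read 1 h after detection reagent, with 57 uM dopamine as the EC100 control.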
The depositor's hits bear a star; ? = inconclusive; / = no result shown; ! = not active in a repeat. Hits are enriched below; roughly 2.4% of the tested compounds scored in any of these assays.

SMILES	D2 PAM-1	D2 ag-1	D2 ag-2	D2 antagonist	D2 PAM-2
O=c1c2ccccc2nc(/C=C/c2ccccc2O)n1-c1ccc(Br)cc1	2	/	0	/	/
COc1ccc(-c2nc(CN3C(=O)CN=C(c4ccccc4)c4ccccc43)c(C)o2)cc1OC	1	/	-2	/	/
Cc1ccsc1C(=O)C1CCCN(Cc2ccn[nH]2)C1 (stereo unspecified)	5	-2	0	12	-28
CN(CCc1nnc(N)s1)[N+](=O)[O-]	2	-3	3	48*	2
COc1ccc(C(=O)N2CCCC2=O)cc1	5	-4	1	40*	-6
COC(=O)C1=C(c2ccccc2)C[C@@H]2CC[C@H]1N2C(=O)NC1CCCCC1	/	-6	/	/	-6
O=[N+]([O-])c1ccc(N2CCNCC2)cc1NCc1ccco1	-24	-1	-1	61*	-30
Cn1c(=O)n(C)c2cc(CNCCc3ccccc3F)ccc21	-8	/	2	/	/
O=c1c2ccccc2nc(/C=C\c2ccccc2F)n1-c1ccc(O)cc1	16	/	0	/	/
C1=C(CCNCc2ccccc2)CCCC1	-13	-3	0	39*	-8
CC(C)NC(C)C(=O)c1ccc2ccccc2c1 (stereo unspecified)	19	-12	-1	46*	-20
O=c1[nH]c2ccccc2n1CCCN1CCC(n2c(=O)[nH]c3cc(Cl)ccc32)CC1	/	/	/	97*	/
c1ccc(CCN2CCCCC2)nc1	/	-1	/	/	-4
CCCCN(Cc1ccccc1)C1CCN(CCc2ccccc2)CC1	-21	-5	-1	56*	-11
CCOC(=O)c1c(N)n(Cc2ccco2)c2nc3ccccc3nc12	-13	-8	11	30*	-10
CCCN1CCC[C@@H]2Cc3nc(N)ncc3C[C@H]21	/	126*	/	/	117*
OC(CN1CCC(c2c[nH]c3ccccc23)CC1)C(F)(F)F (stereo unspecified)	-15	-5	0	77*	-10
CC1CN(c2cc([N+](=O)[O-])ccc2Cl)CC(C)N1 (stereo unspecified)	-19	-3	0	69*	-4
COC(=O)C1=CCCN(C)C1	-12	1	31*	-7	2
CN(C)C(=O)Oc1ccc2c(c1)O/C(=C\c1cccc(Cl)c1)C2=O	1	0	0	-4	-2
CC(=NCCN1CCOCC1)c1c(O)n(Cc2ccccc2)c(=O)[nH]c1=O	0	1	0	-7	-6
CC(=O)OCC[N+](C)(C)C	6	-4	45*	-17	1
CCN(CC)C(=O)c1ccc(NC(=O)COc2ccc(-c3nn(C)c(=O)c4ccccc34)cc2)cc1	28	5	-2	-25	13
CCOC(=O)c1ccc(NC(=O)c2c(O)[nH]c(=O)[nH]c2=O)cc1	0	1	54*	-2	-6
COc1ccc(OCC(=O)N2CCN(Cc3ccc(SC)cc3)CC2)cc1	34*!	-2	0	46*	0
SMILES	D2 PAM-1	D2 ag-1	D2 ag-2	D2 antagonist	D2 PAM-2
Oc1cc2c(cc1CN1CCN(c3ccc(F)cc3)CC1)OCO2	-21	-1	1	58*	-23
CC(C)OCC(O)CN1CC2C[C@@H](C1)Cn1c2cccc1=O (stereo partly specified)	-14	7	23	42*	4
Cc1cc(NC(=O)c2cccn(Cc3cccc([N+](=O)[O-])c3)c2=O)no1	8	/	0	/	/
COc1ccc(-c2ccc3c(c2)CN(C(=O)C(C)(C)C)Cc2cnnn2-3)cc1	/	-3	/	/	-2
O=c1[nH]c2ccccc2n1C1CCN(C(c2ccccc2OC(F)(F)F)c2nnnn2-c2ccc3c(c2)OCCO3)CC1 (stereo unspecified)	/	10	/	/	61*
Fc1ccc2c(c1)nnn2C1CCN(Cc2ccccc2)CC1	-26	-3	1	82*	-37
COc1ccc(-n2c(/C=C\c3ccccc3F)nc3ccccc3c2=O)c(OC)c1	13	/	/	/	/
Clc1ccc2c(c1)C(c1ccccc1Cl)=NCc1nnc(N3CCN(CCSc4ccccc4)CC3)n1-2	-6	-5	0	-7	-4
COC(=O)C1=C(c2c(C)noc2C)C[C@@H]2CC[C@H]1N2C(=O)NCCOc1ccc(OC)cc1	-1	-8	0	-4	-4
CC1=NN=C(c2ccc(N)cc2)c2cc3c(cc2C1)OCO3	-1	70*	1	-1	28
Cc1ccc(O)c(CN2CCN(c3ccccc3)CC2)c1	-23	-3	5	38*	-43
O=c1cc(CN2CC=C(c3ccccc3)CC2)c2c(ccc3ccccc32)o1	-5	1	20	-1	-13
CCc1ccc(OCC(=O)N2CCN(CCc3ccccn3)CC2)cc1	-23	/	1	/	/
COc1ccc(Br)cc1C1SCC(=O)Nc2c1c(C)nn2-c1ccccc1C (stereo unspecified)	-5	/	/	/	/
CN1CCN(c2nc(N)c(Br)c(Cl)n2)CC1	-17	-3	1	69*	-54
CS(=O)(=O)c1ccc(C2=C(CNC(=O)c3nccs3)[C@H]3CC[C@@H](C2)N3Cc2ccco2)cc1	/	-9	/	/	2
CNc1cc(N2CCNCC2)ccc1[N+](=O)[O-]	-11	0	0	0	-5
COc1ccc2ccc(O)c(CN3CC=C(c4ccccc4)CC3)c2c1	-17	-2	17	19	-4
c1cc2n(c1)-c1c(ccc3c1OCO3)CNC2c1ccc2c(c1)OCO2 (stereo unspecified)	1	-5	0	51*	-36
c1ccc(CNCCc2c[nH]c3ccccc23)cc1	-31	5	9	61*	-4
Cc1ccc(S(=O)(=O)N2CCCCC2)cc1NC(=O)CN1CC=C(c2ccccc2)CC1	-6	-4	0	4	-11
CCCCc1nc2ccccc2c(=O)n1-c1cccc(OC)c1	10	/	-2	/	/
Cc1cc(C)c(NC2=NCCCS2)c(C)c1	50*	1	0	-21	-22
CCOc1ccc2nc(NC(=O)c3cccn(Cc4ccccc4Cl)c3=O)sc2c1	-4	/	1	/	/
CN1CCN(c2ncnc(Cl)c2N)CC1	-20	-4	1	-17	-12
Fc1cccc(F)c1CN1CCN(c2ccc(Cl)cc2)CC1	2	-1	0	-12	-14

High-throughput results as filed in PubChem BioAssay.
